For eight compounds, outcome and AC50 results are on record in PubChem BioAssay (EPA / NIEHS).

What all share (details): mRNA level, 48 h; actives raise or lower the signal
Read-out in experiment [1]: Tumor necrosis factor receptor superfamily member 6 (Homo sapiens) (UniProt P25445)
Nature of the experiment: LTEA_HepaRG_FAS: Life Technologies and Expression Analysis (LTEA) Assay for Fas cell surface death receptor (FAS) using HepaRG (AID 2283447). In outline: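 Differentiated HepaRG cells in serum-free induction medium were exposed 48 h to 8 half-log concentrations up to 100 uM in 0.5% DMSO, in duplicate. FAS mRNA was measured by qRT-PCR normalised to ACTB, GAPDH and POLR2A; bidirectional fit versus DMSO.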

Read-out in experiment [2]: Fatty acid synthase (Homo sapiens) (UniProt P49327)
Nature of the experiment: LTEA_HepaRG_FASN: Life Technologies and Expression Analysis (LTEA) Assay for Fatty Acid Synthase (FASN) using HepaRG (AID 2283448). Put shortly:
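In human HepaRG cultures, 48 h chemical exposure (up to 100 uM, 0.5% DMSO) preceded TaqMan qRT-PCR of FASN.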

Read-out in experiment [3]: Cyclin D2 (CCND2), CCND2 (gene 894)
Nature of the experiment: LTEA_HepaRG_CCND2: Life Technologies and Expression Analysis (LTEA) Assay for Cyclin D2 (CCND2) using HepaRG (AID 2283449).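 Also: CCND2 transcript measured by TaqMan qRT-PCR and normalised to three housekeeping genes.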 Put shortly: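 HepaRG, 48 h dosing, 8-pt half-log curve from 100 uM, 0.5% DMSO; duplicate wells. Readout: CCND2 transcript by microfluidic qRT-PCR, housekeeping-normalised; bidirectional fit vs DMSO baseline.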

Read-out in experiment [4]: Cyclin Dependent Kinase Inhibitor 1A (CDKN1A), CDKN1A (gene 1026)
Nature of the experiment: LTEA_HepaRG_CDKN1A: Life Technologies and Expression Analysis (LTEA) Assay for Cyclin Dependent Kinase Inhibitor 1A (CDKN1A) using HepaRG (AID 2283450). Put shortly: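 Cryopreserved HepaRG cells were plated and cultured 48 h, then switched to serum-free induction medium. Chemicals (eight half-log concentrations, top 100 uM, 0.5% DMSO) were applied for 48 h. Lysates underwent qRT-PCR for CDKN1A with housekeeping normalization.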

Read-out in experiment [5]: Cyclin D1 (CCND1), CCND1 (gene 595)
Nature of the experiment: LTEA_HepaRG_CCND1: Life Technologies and Expression Analysis (LTEA) Assay for Cyclin D1 (CCND1) using HepaRG (AID 2283451). Put shortly: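 Human liver HepaRG line; 48 h dosing, 8 conc. ≤100 uM, 0.5% DMSO; TaqMan qRT-PCR mRNA, 3 housekeeping genes; bidirectional curve fit vs DMSO.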

Read-out in experiment [6]: catalase (CAT), CAT (gene 847)
Nature of the experiment: LTEA_HepaRG_CAT: Life Technologies and Expression Analysis (LTEA) Assay for catalase (CAT) using HepaRG (AID 2283452). In outline: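 HepaRG cells in serum-free induction medium, 0.5% DMSO vehicle, exposed 48 h in duplicate over 8 half-log concentrations from 100 uM. CAT mRNA measured by qRT-PCR, normalized to ACTB, GAPDH, POLR2A; bidirectional fit versus DMSO.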

Read-out in experiment [7]: flavin-containing dimethylaniline monooxygenases 3 (FMO3), FMO3 (gene 2328)
In words: LTEA_HepaRG_FMO3: Life Technologies and Expression Analysis (LTEA) Assay for flavin-containing dimethylaniline monooxygenases 3 (FMO3) using HepaRG (AID 2283453). Put shortly: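 Eight-point concentration-response in serum-free HepaRG cultures (top 100 uM, 0.5% DMSO, 48 h). Read-out: FMO3 mRNA level normalized to three endogenous control genes, fitted bidirectionally versus vehicle.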

Read-out in experiment [8]: CFLAR gene, CFLAR (gene 8837)
In words: LTEA_HepaRG_CFLAR: Life Technologies and Expression Analysis (LTEA) Assay for CFLAR gene using HepaRG (AID 2283455). In outline: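 qRT-PCR read-out (Fluidigm/TaqMan) of CFLAR mRNA, normalized to three housekeeping genes, in differentiated human HepaRG cells after 48 h chemical exposure; 8-point half-log series from 100 uM in 0.5% DMSO; bidirectional curve fitting versus DMSO.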

Read-out in experiment [9]: Forkhead box O1 (FOXO1), FOXO1 (gene 2308)
Nature of the experiment: LTEA_HepaRG_FOXO1: Life Technologies and Expression Analysis (LTEA) Assay for Forkhead box O1 (FOXO1) using HepaRG (AID 2283456). Put shortly: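 HepaRG, 48 h exposure, 8-pt half-log series from 100 uM in 0.5% DMSO, duplicates; Fluidigm qRT-PCR mRNA, housekeeping-normalised; bidirectional fit vs DMSO baseline.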

Read-out in experiment [10]: growth arrest and DNA damage 45 (GADD45A), GADD45A (gene 1647)
In words: LTEA_HepaRG_GADD45A: Life Technologies and Expression Analysis (LTEA) Assay for growth arrest and DNA damage 45 (GADD45A) using HepaRG (AID 2283458). Put shortly: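 Eight-point concentration-response in HepaRG cells: 48 h chemical exposure, 0.5% DMSO vehicle, top dose 100 uM. Normalized qRT-PCR mRNA readout with bidirectional fitting relative to DMSO.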

Read-out in experiment [11]: Forkhead box O3 (FOXO3), FOXO3 (gene 2309)
Nature of the experiment: LTEA_HepaRG_FOXO3: Life Technologies and Expression Analysis (LTEA) Assay for Forkhead box O3 (FOXO3) using HepaRG (AID 2283459). Put shortly:
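qRT-PCR readout of FOXO3 transcript, normalized to three housekeeping genes (ACTB, GAPDH, POLR2A); gain or loss fitted against 0.5% DMSO vehicle. HepaRG cells, 48 h chemical exposure, 8-point half-log series, top 100 uM.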

Read-out in experiment [12]: ABC Transporter (ABCB1), ABCB1 (gene 5243)
Nature of the experiment: LTEA_HepaRG_ABCB1: Life Technologies and Expression Analysis (LTEA) Assay for ABC Transporter (ABCB1) using HepaRG (AID 2283460). In outline: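 HepaRG, 48 h exposure, 8-pt half-log series from 100 uM, 0.5% DMSO vehicle, duplicates. Readout: ABCB1 transcript by Fluidigm TaqMan qRT-PCR, housekeeping-normalized; bidirectional curve fit vs DMSO baseline.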

Read-out in experiment [13]: growth arrest and DNA damage 45 (GADD45B), GADD45B (gene 4616)
Nature of the experiment: LTEA_HepaRG_GADD45B: Life Technologies and Expression Analysis (LTEA) Assay for growth arrest and DNA damage 45 (GADD45B) using HepaRG (AID 2283461). In outline:
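Values are bidirectional concentration-response fits against 0.5% DMSO controls. Underlying data: qRT-PCR mRNA levels in human HepaRG liver cells treated 48 h in serum-free induction medium, eight concentrations topping at 100 uM.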

Read-out in experiment [14]: ABC Transporter (ABCC3), ABCC3 (gene 8714)
In words: LTEA_HepaRG_ABCC3: Life Technologies and Expression Analysis (LTEA) Assay for ABC Transporter (ABCC3) using HepaRG (AID 2283462). Put shortly:
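Differentiated HepaRG liver cells receive test chemicals at eight concentrations (max 100 uM) for 48 h. Expression of ABCC3 is quantified by qRT-PCR against ACTB, GAPDH and POLR2A, and activity is fitted in both directions against the DMSO control.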

Read-out in experiment [15]: Cytochrome P450 (CYP1A1), CYP1A1 (gene 1543)
Nature of the experiment: LTEA_HepaRG_CYP1A1: Life Technologies and Expression Analysis (LTEA) Assay for Cytochrome P450 (CYP1A1) using HepaRG (AID 2283454). In outline: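 Induction of CYP1A1 mRNA in a human hepatic cell line was measured 48 h after dosing, with 1 mM phenobarbital as induction positive control and 0.5% DMSO vehicle as baseline for bidirectional curve fitting.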

Active and inactive are the calls of the source. The calls were made as follows: active = hit-call score of the fitted dose curve at least 0.9, where 1 is the maximum; inactive = score below 0.9.

Fatty acid synthase (Homo sapiens), sequence (P49327 whole entry, looked up): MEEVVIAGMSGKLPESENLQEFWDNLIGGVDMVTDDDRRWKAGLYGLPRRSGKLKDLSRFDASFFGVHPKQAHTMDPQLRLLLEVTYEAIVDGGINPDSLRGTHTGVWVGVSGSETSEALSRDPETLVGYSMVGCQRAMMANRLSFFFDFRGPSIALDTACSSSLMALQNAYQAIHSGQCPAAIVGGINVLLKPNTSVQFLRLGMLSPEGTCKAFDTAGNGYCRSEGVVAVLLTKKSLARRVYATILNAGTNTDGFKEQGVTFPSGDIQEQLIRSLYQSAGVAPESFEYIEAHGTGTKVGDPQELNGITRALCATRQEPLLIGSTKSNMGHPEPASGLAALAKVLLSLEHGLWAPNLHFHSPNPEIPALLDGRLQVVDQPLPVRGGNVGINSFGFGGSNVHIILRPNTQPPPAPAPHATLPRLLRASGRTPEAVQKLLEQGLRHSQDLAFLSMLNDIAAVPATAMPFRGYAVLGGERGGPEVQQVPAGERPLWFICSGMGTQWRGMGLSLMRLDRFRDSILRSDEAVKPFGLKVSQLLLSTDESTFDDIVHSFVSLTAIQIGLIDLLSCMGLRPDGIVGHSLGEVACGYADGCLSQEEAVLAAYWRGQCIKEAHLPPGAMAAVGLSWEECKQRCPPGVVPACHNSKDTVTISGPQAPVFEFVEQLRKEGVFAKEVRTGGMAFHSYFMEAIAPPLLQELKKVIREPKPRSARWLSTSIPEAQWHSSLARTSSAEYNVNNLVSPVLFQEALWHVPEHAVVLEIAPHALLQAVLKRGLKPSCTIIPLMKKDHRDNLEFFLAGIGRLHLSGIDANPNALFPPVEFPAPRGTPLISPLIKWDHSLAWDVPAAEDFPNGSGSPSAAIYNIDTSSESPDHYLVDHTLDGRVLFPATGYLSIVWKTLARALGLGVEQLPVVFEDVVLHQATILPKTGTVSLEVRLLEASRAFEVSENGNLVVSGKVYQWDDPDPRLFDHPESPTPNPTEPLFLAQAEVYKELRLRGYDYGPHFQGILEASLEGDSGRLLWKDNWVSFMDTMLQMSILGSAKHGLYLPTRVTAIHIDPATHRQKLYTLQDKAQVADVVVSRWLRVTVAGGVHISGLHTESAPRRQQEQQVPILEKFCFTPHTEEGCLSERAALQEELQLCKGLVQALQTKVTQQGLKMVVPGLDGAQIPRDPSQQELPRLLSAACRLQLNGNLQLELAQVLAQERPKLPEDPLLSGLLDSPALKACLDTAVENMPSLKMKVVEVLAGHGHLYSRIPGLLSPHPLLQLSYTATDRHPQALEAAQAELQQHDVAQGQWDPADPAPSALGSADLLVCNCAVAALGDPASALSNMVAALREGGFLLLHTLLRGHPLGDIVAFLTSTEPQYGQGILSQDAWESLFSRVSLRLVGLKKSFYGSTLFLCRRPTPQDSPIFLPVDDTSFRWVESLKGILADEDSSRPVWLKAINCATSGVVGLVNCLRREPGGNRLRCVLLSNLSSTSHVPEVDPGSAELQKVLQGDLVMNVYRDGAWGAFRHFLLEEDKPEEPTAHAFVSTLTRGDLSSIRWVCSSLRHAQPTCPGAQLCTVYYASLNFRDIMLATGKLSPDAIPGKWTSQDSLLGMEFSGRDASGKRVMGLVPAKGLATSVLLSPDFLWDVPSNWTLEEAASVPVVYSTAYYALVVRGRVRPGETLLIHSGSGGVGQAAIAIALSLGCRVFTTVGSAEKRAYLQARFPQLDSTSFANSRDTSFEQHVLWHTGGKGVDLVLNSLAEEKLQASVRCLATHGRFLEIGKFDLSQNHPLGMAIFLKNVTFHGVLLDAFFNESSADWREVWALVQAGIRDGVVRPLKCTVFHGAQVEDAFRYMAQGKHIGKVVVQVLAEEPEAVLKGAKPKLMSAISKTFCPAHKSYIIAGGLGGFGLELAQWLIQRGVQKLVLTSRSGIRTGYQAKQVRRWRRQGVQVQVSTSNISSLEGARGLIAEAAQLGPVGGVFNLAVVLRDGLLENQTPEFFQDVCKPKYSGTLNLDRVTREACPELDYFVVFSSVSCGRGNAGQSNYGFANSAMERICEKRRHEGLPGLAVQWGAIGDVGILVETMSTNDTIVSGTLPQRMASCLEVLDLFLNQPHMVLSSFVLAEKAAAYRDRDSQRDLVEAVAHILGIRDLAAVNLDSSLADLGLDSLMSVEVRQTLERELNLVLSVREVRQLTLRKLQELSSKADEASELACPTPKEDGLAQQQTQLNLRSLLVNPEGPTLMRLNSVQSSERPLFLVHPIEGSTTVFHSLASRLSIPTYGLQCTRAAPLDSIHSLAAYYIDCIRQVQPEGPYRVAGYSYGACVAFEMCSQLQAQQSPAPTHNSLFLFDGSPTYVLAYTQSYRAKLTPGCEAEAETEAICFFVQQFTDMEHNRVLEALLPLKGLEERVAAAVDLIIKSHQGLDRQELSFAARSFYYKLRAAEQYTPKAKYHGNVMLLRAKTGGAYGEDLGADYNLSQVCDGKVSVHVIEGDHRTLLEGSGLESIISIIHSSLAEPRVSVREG

`CC(C)=CCC/C(C)=C/CO`: the compound was classed as inactive in experiment [1], in experiment [2], in experiment [3], in [4], in experiment [5] and in experiment [6]. Moreover, the compound was called inactive in [7], in experiment [8], in experiment [9], in experiment [10], in experiment [11] and in experiment [12]. In addition, the call in [13] and in [14] was inactive.

By AC50 is commonly meant the midpoint of the concentration-response curve, whichever way the signal moves. Take `O=C(O)CCN(C1(C(=O)NO)CCCC1)S(=O)(=O)c1ccc(Oc2ccc(F)cc2)cc1`: the compound was called inactive in experiment [1], in experiment [2], in [3], in experiment [4], in experiment [5] and in experiment [6]. Further, the compound was called inactive in [7], in [8], in experiment [9], in experiment [10], in experiment [11] and in experiment [13]. The call in experiment [14] was inactive. The concentration at half-maximal activity (AC50) in [15] is 67.5 µM (active).

As to `CC(C)CCCCCCOC(=O)c1ccc(C(=O)OCCCCCCC(C)C)c(C(=O)OCCCCCCC(C)C)c1`, the result in experiment [1], in experiment [2], in experiment [3], in experiment [4], in experiment [5] and in [6] was inactive. Also, the call in experiment [7], in experiment [8], in experiment [9], in experiment [10], in [11] and in experiment [12] was inactive. The result in [13] and in [14] was inactive. Also, the AC50 in experiment [15] was 50 µM (active).

Turning to `O=C1OC(=O)C2C3C=CC(C3)C12` (centres undefined), the call in experiment [1], in experiment [2], in [3], in [4], in [5] and in experiment [6] was inactive. The call in [7], in [8], in experiment [9], in experiment [10], in [11] and in experiment [13] was inactive. Also, in experiment [14], the call was inactive. Besides, in experiment [15], the AC50 was 84.5 µM (active).

`C=CC(=C)CCC=C(C)C`: the result in experiment [1], in experiment [2], in [3], in experiment [4], in [5] and in [6] was inactive. Further, the compound was called inactive in experiment [7], in experiment [8], in experiment [9], in experiment [10], in [11] and in experiment [13]. Further, the compound was called inactive in experiment [14]. Besides, the AC50 in [15] was 35 µM (active).

Regarding `CC(=O)c1ccc2c(c1)[C@H](NC(=O)c1ccc(F)cc1)[C@@H](O)C(C)(C)O2`, the call in [1], in experiment [2], in [3], in experiment [4], in experiment [5] and in [6] was inactive. Also, the call in [7], in experiment [15], in experiment [8], in [9], in experiment [10] and in [11] was inactive. In addition, the outcome in [12], in [13] and in experiment [14] was inactive.

In the case of `CCCC(=O)OCC`, the compound was called inactive in experiment [1], in experiment [2], in experiment [3], in experiment [4], in experiment [5] and in experiment [6]. Also, the compound was called inactive in experiment [7], in experiment [8], in experiment [9], in experiment [10], in experiment [11] and in experiment [12]. The compound was called inactive in experiment [13] and in experiment [14].

`O=C(O)c1cc(N=Nc2ccc(S(=O)(=O)Nc3ccccn3)cc2)ccc1O`: the outcome in experiment [1], in experiment [2], in experiment [3], in [4], in [5] and in experiment [6] was inactive. For the same compound, the compound was called inactive in [7], in experiment [8], in experiment [9], in experiment [10], in experiment [11] and in [12]. Further, the outcome in experiment [13] and in experiment [14] was inactive.
